Results taken from PubChem BioAssay AID504465 (National Center for Advancing Translational Sciences (NCATS), 2011).
In all, about 2,100 compounds went through this assay and about 210 (10%) were called active. Inconclusive results (about 53%) are left out. The call rests on the fitted dose curve; in most records, active means well fitted inhibition curve with a large enough effect; inconclusive means small, poorly fitted or top-dose-only effect, or effect the other way; inactive means no such curve, though single readings can be large or run the other way. This is one part of the list. Entries that show only a call come without a potency.

Experiment: IN Cell qHTS Assay for Inhibitors of the mTORC1 Signaling Pathway in MEF (Tsc2-/-, p53-/-) Cells: Sytravon; further: nearly all actives have a fitted effect of over 60% in size
Conditions: phospho-rpS6 immunofluorescence, 24 h; series mostly up to 38.3 µM
How it was run: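 Immunofluorescence of rpS6 phosphorylation (Ser235/236) in mouse embryonic fibroblasts lacking Tsc2 and p53, after 24 h compound exposure; Hoechst-normalized signal imaged, each well scored as % active cells relative to rapamycin (7.5 nM) and DMSO controls.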
Potency means the concentration at half of the fitted maximal effect.

| Structure (SMILES) | Potency |
| --- | --- |
| CCOc1ccc(-n2nc(CO)c(C(=O)NCc3cccs3)n2)cc1 | inactive |
| Cc1[nH]n2c(=O)cc(-c3ccc(Cl)cc3)nc2c1-c1ccccc1 | inactive |
| COc1ccc(OC)c(NC(=O)c2c(NCc3ccc(OC)c(OC)c3)sc3c2CCC(C)C3)c1 (stereo not drawn) | inactive |
| CCOc1ccc(OCC)c(NC(=O)Cn2nc(CC)n3c(cc4sccc43)c2=O)c1 | inactive |
| CN(CCCNC(=O)c1cc2c(Cl)nc3ccccc3c2s1)Cc1ccccc1 | 18.5 µM (active) |
| Clc1cccc(CSc2ccc(-c3cccs3)nn2)c1 | inactive |
| Cc1oc2ncnc(N3CCCCC3)c2c1C(=O)N1CCN(c2cccc(Cl)c2)CC1 | inactive |
| Cc1ccccc1S(=O)(=O)Cc1ccc(C(=O)N2CCN(c3cccc(Cl)c3)CC2)o1 | inactive |
| CCc1ccc(-n2nc(C)c3c(C(=O)Nc4cc(OC)cc(OC)c4)cc(C)nc32)cc1 | inactive |
| CCOC(=O)C1CCN(C(=O)CSc2c3c(nc4ccc(Cl)cc24)CCCC3)CC1 | inactive |
| O=C(NCCc1ccccc1Cl)c1ccc2c(=O)n(-c3ccccc3)c(=O)[nH]c2c1 | inactive |
| CCCCN1C(C(=O)c2ccccc2)=C(OC(C)=O)c2ccccc2S1(=O)=O | inactive |
| CCOc1ccc(NC(=O)CSc2oc(-c3ccc(F)cc3)nc2S(=O)(=O)c2ccc(C)cc2)cc1 | 2.33 µM (active) |
| CCOC(=O)C(Cc1c[nH]c2ccccc12)NC(=O)COc1ccc(Cl)cc1 (stereo not drawn) | inactive |
| CCS(=O)(=O)c1ncc(Cl)c(C(=O)Nc2ccccc2)n1 | 2.61 µM (active) |
| CCn1ccc2cc(S(=O)(=O)N3CCCN(C(=O)NCC(C)C)CC3)ccc21 | inactive |
| CCCS(=O)(=O)N1CC(=O)N(c2ccccc2C)C(C)(C(=O)NC2CCCC2)C1 (stereo not drawn) | inactive |
| CCOc1ccccc1NC(=O)Cn1ccn(Cc2ccc(C)cc2)c(=O)c1=O | inactive |
| COc1ccc(Cn2c(C(=O)O)c(CNC3CCCCCC3)c3ccc(OC)cc32)cc1 | inactive |
| CC(C)(C)c1ccc(NC(=O)CSc2nnc3scc(-c4ccccc4)n23)cc1 | inactive |
| CN(C)C(=O)c1c(NC(=O)c2ccccc2F)sc2c1CCCC2 | inactive |
| Cc1ccc(Cn2c(=O)n(CCCCC(=O)NCc3ccccc3Cl)c(=O)c3ccccc32)cc1 | inactive |
| CCCCc1ccc(NC(=O)c2ccc3c(c2)CCN3S(=O)(=O)c2ccccc2)cc1 | inactive |
| CCOC(=O)c1cc(S(=O)(=O)NCc2ccc(C)cc2)[nH]n1 | inactive |

| Structure (SMILES) | Potency |
| --- | --- |
| CCc1ccc(NC(=O)c2ccc(F)c(S(=O)(=O)NC3CCCCCC3)c2)cc1 | inactive |
| O=C1Nc2ccccc2Oc2cc(Oc3ccccc3)ccc21 | inactive |
| COc1ccc(-c2nnc(SCc3cc(=O)c4cc(C)cc(C)c4[nH]3)n2C)cc1 | 18.5 µM (active) |
| CC1=Nc2cc(C(=O)NC(C)C)ccc2Sc2ccc(C)cc21 | inactive |
| CCCOc1ccc(CNC(=O)CCCn2nc(C)c3sc4ccccc4c3c2=O)cc1 | inactive |
| COc1cccc(-n2c(SCC(=O)Nc3c(C)cc(C)cc3C)nc3c([nH]c4ccccc43)c2=O)c1 | inactive |
| CCc1ccc2oc(C(=O)N(Cc3cccc(Cl)c3)Cc3ccco3)c(C)c2c1 | inactive |
| CCOCCc1nn2c(=O)cc(COC(=O)c3ccc(NC(=O)c4cccs4)cc3)nc2s1 | inactive |
| Cc1ccc(NC(=O)c2cc(S(=O)(=O)NC3CCCCC3)ccc2F)cc1Cl | inactive |
| COc1cc2nc(Nc3ccc(C)c(C)c3)nc(N)c2cc1OC | 4.14 µM (active) |
| Cc1cccc(Nc2nnc(-c3ccc(C)c(S(=O)(=O)N4CCN(C)CC4)c3)c3ccccc23)c1 | 14.7 µM (active) |
| Cc1ccc(-c2nc(S(=O)(=O)c3ccc(C)cc3)c(N3CCN(c4ccccc4)CC3)o2)cc1 | inactive |
| CCOc1ccc(CN2C(=O)c3ccccc3Sc3ccc(C(=O)O)cc32)cc1 | inactive |
| O=C(CSc1nccn1-c1ccc(Cl)cc1)Nc1ccc(Cl)c(Cl)c1 | inactive |
| Cc1ccc(F)cc1NC(=O)CSc1nc(-c2cccs2)cc(C(F)(F)F)n1 | 11.7 µM (active) |
| COc1ccc(N2CCN(C(CNC(=O)C(=O)NCc3ccc(F)cc3)c3cccnc3)CC2)cc1 (stereo not drawn) | inactive |
| Cc1ccc(N2CC(C(=O)NCCS(=O)(=O)N3CCN(c4ccccc4F)CC3)CC2=O)cc1 (stereo not drawn) | inactive |
| O=C(Cn1c(=O)oc2cc(S(=O)(=O)NCc3ccccc3)ccc21)NCc1ccc(Cl)cc1 | inactive |
| Cc1cc(C)cc(NC(=O)C2CCCN2S(=O)(=O)c2ccc3nc(-c4ccccc4)[nH]c3c2)c1 (stereo not drawn) | inactive |
| Cc1nnc(NC(=O)CSCc2cc(=O)c3ccccc3[nH]2)s1 | inactive |
| N#Cc1ccccc1S(=O)(=O)N1CCC(Oc2ccc(-n3cnnn3)cc2)CC1 | inactive |
| O=C(COC(=O)c1cccc(NC(=O)c2ccc(Br)cc2)c1)c1ccc(Br)cc1 | inactive |
| Cc1cccc(CS(=O)(=O)c2ncc(Cl)c(C(=O)NCc3ccccc3)n2)c1 | 18.5 µM (active) |
| CCCCNC(=O)c1ccc2c(c1)N=C(CC)c1ccccc1S2 | inactive |

| Structure (SMILES) | Potency |
| --- | --- |
| Cc1n[nH]c(C)c1S(=O)(=O)N(CC(=O)Nc1ccc(C(F)(F)F)cc1)c1ccc(C(C)C)cc1 | inactive |
| CCS(=O)(=O)c1ncc(Cl)c(C(=O)N(Cc2ccccc2)c2ccc(OC)cc2)n1 | 3.29 µM (active) |
| CCCN(Cc1cccs1)C(=O)Nc1ccccc1C | inactive |
| COc1cc(Nc2nc(SCC(=O)c3ccc(Cl)c(Cl)c3)nc3ccccc23)cc(OC)c1 | inactive |
| COc1ccc(-c2ccc3c(N)c(C(=O)Nc4ccc(C(F)(F)F)cc4)sc3n2)cc1OC | 0.233 µM (active) |
| Cc1ccc(S(=O)(=O)c2nnn3c2nc(NCc2cccs2)c2sccc23)cc1 | inactive |
| CCC(C)NC(=O)CCCn1c(=O)c2cccn2c2ccccc21 (stereo not drawn) | inactive |
| Cc1c(Cl)cccc1NC(=O)c1ccc2c(c1)nnn2C1CCCC1 | inactive |
| CC1CCCCN1CC(=O)N1CCCc2c1c(=O)oc1ccc(OCc3ccccc3)cc21 (stereo not drawn) | 13.1 µM (active) |
| O=C(NCCc1ccccc1Cl)c1sc2ncccc2c1-n1cccc1 | inactive |
| O=C(Cn1cc(SCc2ccc(F)cc2)c2ccccc21)N1CCCCCC1 | inactive |
| CCc1ccc(S(=O)(=O)c2nnn(-c3cccc(C)c3)c2N)cc1 | inactive |
| Cc1ccc(NC(=O)c2cc(S(=O)(=O)NCCC3=CCCCC3)ccc2F)cc1F | inactive |
| Cc1ccc(NC(=O)c2nc(S(=O)(=O)Cc3cccc(C)c3)ncc2Cl)cc1 | 6.56 µM (active) |
| CCc1ccc(NC(=O)CSc2nc3n[nH]c(C)c3c(=N)n2-c2ccc(C)cc2)cc1 | inactive |
| CC[C@@H](C)[C@@H](C(=O)Nc1ccc(C)cc1)N1Cc2ccccc2C1=O | inactive |
| O=C(NCc1ccccc1)c1nc(S(=O)(=O)Cc2ccccc2)ncc1Cl | 18.5 µM (active) |
| CCCCS(=O)(=O)c1oc(-c2cccs2)nc1S(=O)(=O)c1ccccc1 | 0.585 µM (active) |
| CCOc1ccc(CNC(=O)C2CCN(S(=O)(=O)c3ccc4c(ccn4C)c3)CC2)cc1 | inactive |
| CCc1ccc(CNC(=O)COc2cc(=O)n(CC)c3ccccc23)cc1 | inactive |
| COc1ccccc1C(=O)OCc1cc(=O)n2nc(C3CC3)sc2n1 | inactive |
| O=C1CSC2(C(=O)N(Cc3cccc(C(F)(F)F)c3)c3ccccc32)N1c1ccc(F)c(F)c1 (stereo not drawn) | inactive |
| CC(C)(C)c1ccc(C(=O)N2CCCCC2CCN2CCCCC2)cc1 (stereo not drawn) | inactive |
| CCCCC(=O)OC1=C(C(=O)c2ccccc2)N(CCC)S(=O)(=O)c2ccccc21 | inactive |

| Structure (SMILES) | Potency |
| --- | --- |
| COC(=O)CN1C(=O)C(O)(CC(=O)c2ccc(F)cc2)c2ccccc21 (stereo not drawn) | inactive |
| O=C(Nc1ccc(C(F)(F)F)cc1)c1cc(S(=O)(=O)NC2CCCCCC2)ccc1F | inactive |
| Cc1ccc(CN2C(=O)C(O)(c3c(C)[nH]c4ccccc34)c3ccccc32)cc1 (stereo not drawn) | inactive |
| COc1ccc(-c2nc(SCC(=O)Nc3ccc4c(c3)OCO4)c(-c3ccc(OC)cc3)[nH]2)cc1 | inactive |
| CC(C)CN(CC(C)C)c1nnc(NC(=O)Nc2cccc(C(F)(F)F)c2)s1 | inactive |
| CCS(=O)(=O)c1ncc(Cl)c(C(=O)N2CCN(c3cccc(Cl)c3)CC2)n1 | 2.61 µM (active) |
| CCCCS(=O)(=O)c1oc(-c2cccs2)nc1S(=O)(=O)c1ccc(F)cc1 | 3.69 µM (active) |
| CCCCCC(=O)Nc1ccc(NC(=O)c2cc3ccccc3o2)c(OC)c1 | 18.5 µM (active) |
| COc1ccccc1Nc1nn2c(=O)c3ccc(C(=O)NCCc4ccccc4)cc3nc2s1 | inactive |
| COc1ccc(-n2ncc3c(NCCCOC(C)C)ncnc32)cc1 | inactive |
| O=C(CSc1cn(CCNC(=O)c2ccccc2F)c2ccccc12)Nc1ccc(F)cc1 | inactive |
| COc1ccc(Cl)cc1NC(=O)CCn1nc(C)cc1C | inactive |
| CC(=O)N1CCc2cc(CNS(=O)(=O)c3cccs3)ccc21 | inactive |
| Cc1cc(C)c2c(=O)c3c(oc2c1)C(=O)N(Cc1ccc(F)cc1)C3c1cccc(O)c1 (stereo not drawn) | inactive |
| COc1ccccc1Nc1c2c(nc3ccc(NC(=O)c4ccc(N(C)C)cc4)cc13)CCCC2 | 2.07 µM (active) |
| COc1ccc(OC)c2sc(N(CCCN(C)C)C(=O)c3ccco3)nc12 | 14.7 µM (active) |
| O=C(Nc1nnc(SCc2cc(=O)c3ccccc3[nH]2)s1)c1ccccc1 | inactive |
| COc1ccc(/C=C/C(=O)Nc2ccc3nc4c(c(Nc5ccc(OC)c(OC)c5)c3c2)CCCC4)cc1 | 3.69 µM (active) |
| Cc1ccc(NC(=O)c2cc(S(=O)(=O)N3CCc4ccccc43)ccc2F)cc1Cl | inactive |
| COc1ccc(-c2nc3cc(C(C)C)ccc3o2)cc1NC(=O)c1ccccc1[N+](=O)[O-] | inactive |
| COc1ccc(NS(=O)(=O)c2ccc3c(c2)CCCN3C(=O)C2CCC2)cc1OC | inactive |
